Results filed as inconclusive are left out. Where a call stands in place of a potency, no number is given. Active and inactive are the calls of the source. The call rests on the fitted dose curve.
Each compound was assayed against Atrial natriuretic peptide receptor 1 (Homo sapiens) (UniProt P16066) (assay: Natriuretic polypeptide receptor (hNpr1) antagonism - Pilot screen (AID 1347049;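 further: HEK293 cells with hNpr1 and GloSensor cGMP luciferase stimulated by 0.1 nM hNppA; agonist-evoked cGMP luminescence read 20 min after hNppA addition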)). Details: hNpr1 cells, antagonist mode cGMP read-out; series mostly up to 57.5 µM.
How it was run: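 Receptor antagonism read as cGMP-dependent luminescence in hNpr1/pGS-40F HEK293 cells: pre-read after 30 min compound exposure, post-read 20 min after hNppA agonist at 0.1 nM final, all at room temperature, protected from light; A-71915 titration as control.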
Potency means the concentration at half of the fitted maximal effect.

Chain of Atrial natriuretic peptide receptor 1 (Homo sapiens) (P16066 whole entry, looked up): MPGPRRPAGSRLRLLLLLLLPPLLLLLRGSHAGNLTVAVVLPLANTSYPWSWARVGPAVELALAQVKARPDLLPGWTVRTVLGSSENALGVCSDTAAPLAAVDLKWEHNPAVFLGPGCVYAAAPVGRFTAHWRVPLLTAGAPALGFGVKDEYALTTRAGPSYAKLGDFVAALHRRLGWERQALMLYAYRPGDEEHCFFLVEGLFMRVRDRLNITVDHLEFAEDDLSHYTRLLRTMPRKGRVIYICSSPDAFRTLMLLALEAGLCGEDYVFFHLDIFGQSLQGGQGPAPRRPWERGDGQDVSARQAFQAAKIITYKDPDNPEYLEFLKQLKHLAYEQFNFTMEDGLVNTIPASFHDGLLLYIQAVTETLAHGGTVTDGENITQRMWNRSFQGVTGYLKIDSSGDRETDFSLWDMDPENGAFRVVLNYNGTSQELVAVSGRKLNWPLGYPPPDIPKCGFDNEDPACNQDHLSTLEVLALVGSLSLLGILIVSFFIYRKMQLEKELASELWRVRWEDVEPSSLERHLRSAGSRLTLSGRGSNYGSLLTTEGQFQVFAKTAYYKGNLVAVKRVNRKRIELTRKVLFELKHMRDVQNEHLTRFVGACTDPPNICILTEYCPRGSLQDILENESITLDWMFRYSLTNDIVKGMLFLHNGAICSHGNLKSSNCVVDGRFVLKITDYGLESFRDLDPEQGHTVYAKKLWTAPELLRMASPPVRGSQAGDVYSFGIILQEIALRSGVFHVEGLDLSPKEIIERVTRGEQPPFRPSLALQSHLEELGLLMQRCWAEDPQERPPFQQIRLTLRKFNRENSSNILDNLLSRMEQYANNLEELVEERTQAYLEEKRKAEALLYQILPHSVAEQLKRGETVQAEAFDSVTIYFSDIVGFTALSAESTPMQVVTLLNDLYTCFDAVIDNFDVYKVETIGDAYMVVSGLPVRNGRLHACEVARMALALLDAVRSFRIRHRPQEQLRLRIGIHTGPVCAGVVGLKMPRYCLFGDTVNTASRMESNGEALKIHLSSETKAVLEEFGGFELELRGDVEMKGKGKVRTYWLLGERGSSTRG

Structure (SMILES) | Potency
OCC1O[C@H]([S-])[C@H](O)[C@@H](O)[C@@H]1O.[Au+] (some centres undefined) | inactive
Cn1c(=O)c2[nH]c(-c3ccccc3)nc2n(C)c1=O | inactive
CCCn1c(=O)c2[nH]c(-c3ccc(OCC(=O)NCCN)cc3)nc2n(CCC)c1=O | inactive
CN1CCc2cc(O)c(O)cc2C(c2ccccc2)C1 (centres undefined) | inactive
CC[C@@H](C)[C@H]1O[C@]2(CC[C@H]1C)C[C@@H]1C[C@@H](CC=C(C)[C@@H](O[C@H]3C[C@H](OC)[C@@H](O[C@H]4C[C@H](OC)[C@@H](O)[C@H](C)O4)[C@H](C)O3)[C@@H](C)C=CC=C3CO[C@@H]4[C@H](O)C(C)=C[C@@H](C(=O)O1)[C@]34O)O2 | inactive
N#C/C(=C\c1c[nH]c2ccccc12)C(=O)c1ccc(O)c(O)c1 | inactive
O=S(=O)(c1cccc2c(I)cccc12)N1CCCNCC1 | inactive
Fc1cccc(/C=N/N=C/c2cccc(F)c2)c1 | inactive
CC(C)(C)c1ccc(S(=O)(=O)/C=C/C#N)cc1 | 12 µM (active)
NC[C@@H]1O[C@H](C23CC4CC(CC(C4)C2)C3)Cc2c1ccc(O)c2O | inactive
O=Nc1ccc2oc(=O)ccc2c1 | inactive
CN(C)c1ccc(/C=C2\C(=O)Nc3ccccc32)cc1 | 1.2 µM (active)
CC(C)ON([C@@H](C(=O)NO)C(C)C)S(=O)(=O)c1ccc(-c2ccccc2)cc1 | inactive
CN(C)c1nc2c(Br)c(Br)c(Br)c(Br)c2[nH]1 | inactive
C[C@@H](NC(=O)/C(C#N)=C/c1ccc(O)c(O)c1)c1ccccc1 | inactive
COc1ccccc1N1CCN(CCCCNS(=O)(=O)c2cccc3c(N(C)C)cccc23)CC1 | inactive
CN1C2CC(OC(=O)[C@H](CO)c3ccccc3)CC1C1OC12 (some centres undefined) | inactive
N#C/C(=C\c1ccc(-c2cc(Cl)ccc2Cl)o1)C(=O)Nc1cccc2ncccc12 | inactive
N=C(N)SCCc1ccc(CCSC(=N)N)cc1 | inactive
COc1cccc(OC)c1OCCNCC1COc2ccccc2O1 (centres undefined) | inactive

Structure (SMILES) | Potency
COC1=C(OC)C(=O)c2ccccc2C1=O | inactive
CCCCCCCCCCCCCCCCCCNC(=O)OCC(COP(=O)([O-])OCC[n+]1ccsc1)OC (centres undefined) | inactive
O=C(O)CCCC[C@@H]1CCSS1 | inactive
CC(=O)/C=C1\C(=O)N(C)c2ccccc21 | 16.9 µM (active)
C[N+](C)(C)CC(=O)[O-] | inactive
O=C(/C=C/c1ccc(O)cc1)c1ccc(O)cc1O | 30.1 µM (active)
N#C/C(=C\c1ccc(O)c(O)c1)C(=O)NCCCc1ccccc1 | inactive
Oc1ccccc1O | inactive
N.N.N.N.N.N.N.N.N.N.N.N.N.N.O.O.[Ru+4].[Ru+5].[Ru+5] | inactive
c1ccc(-c2ccccn2)nc1 | inactive
NCCCCC(=O)O | inactive
COc1ccccc1CNCCCCCCNCCCCCCCCNCCCCCCNCc1ccccc1OC | inactive
N#C/C(=C\c1ccc(O)c(O)c1)C(=O)c1ccc(O)c(O)c1 | inactive
CCCCCCCCCCCCCCCCCC(=O)NCC(COP(=O)([O-])OCC[N+](C)(C)C)OCC (centres undefined) | inactive
CSc1ccccc1N1CCN(CCCCCC(=O)NC2CCCc3ccccc32)CC1 (centres undefined) | inactive
N[C@@H](CC(=O)O)C(=O)O | inactive
Nc1ncnc2c1c(I)cn2[C@@H]1C[C@H](N)[C@@H](O)[C@H]1O | inactive
NC[C@H]1O[C@@H](n2cnc3c(N)ncnc32)[C@H](O)[C@@H]1O | inactive
O=C(O)[C@@H]1C[C@H](C(=O)O)N1 | inactive

Source: PubChem BioAssay (NCATS)
